Compounds with a hit are over-represented: about 7.4% of the library has one in this group of screens.
KinaseGlo FLuc = Counterscreen for Luciferase (Kinase-Glo TM) Inhibition; Kinase-Glo luciferase, ATP luminescence, 8 min; Potency, µM (top dose mostly 38.3 µM), usual class: inhibitors; 200,000 compounds, 0.28% hits; AID 1379, 2008; also: nearly all actives have a fitted effect of over 60% in size
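Compound is pinned into ATP-containing buffer (10 uM ATP, imidazole pH 7.2, 7 mM MgCl2). Kinase-Glo luciferase reagent is then added. Light output is recorded following an 8-min room-temperature incubation.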
Rab9 promoter act = qHTS Assay for Rab9 Promoter Activators | Potency, µM (top dose mostly 9.22 µM), actives largely listed as activators | Huh7 Rab9 promoter-luciferase reporter, luminescence, 24 h | AID 485297, 2010 | 320,000 compounds, 2.8% hits; also: nearly all actives have a fitted effect of over 60% in size
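Cell-based reporter: Huh7 stable for Rab9 promoter-driven luciferase, plated in reduced-serum medium with 10% FBS at 1500 cells/well, compound-treated 24 h at 37 °C, luminescence read after 10 min reagent.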
SMN2 splice up = qHTS Assay for Enhancers of SMN2 Splice Variant Expression. HEK293 SMN2-luciferase splicing reporter, luminescence, 30-36 h. Potency, µM (top dose mostly 46.1 µM), hits mostly activators. 210,000 compounds, 2.8% hits. AID 1458, 2008; also: nearly all actives have a fitted effect of over 55% in size
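qHTS luciferase splicing reporter: luminescence rises when SMN2 exon 7 is included in transfected HEK293 cells. Compound exposure lasted 30-36 h at 37C, with 4.5 mM final sodium butyrate as control, followed by a ONE-Glo read.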
ELG1 genotox = qHTS screen for small molecules that induce genotoxicity in human embryonic kidney (HEK293T) cells expressing luciferase-tagged ELG1; HEK293T ELG1-luciferase reporter, luminescence, 16 h; Potency, µM (highest dose often 46 µM), most hits filed as activators; 330,000 compounds, 1.3% hits; also: nearly all actives have a fitted effect of over 60% in size
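16 hr compound incubation (37 °C, 5% CO2) of HEK293T cells carrying luciferase-tagged ELG1; luciferase then measured by ONE-Glo luminescence after 30 min at RT.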
FLuc counter = qHTS profiling assay for firefly luciferase inhibitor/activator using purifed enzyme and Km concentrations of substrates (counterscreen for miR-21 project); purified FLuc, Km substrates, luminescence inhibition; Potency, µM (titrated, usually from 57.5 µM), most hits filed as inhibitors; Luciferin 4-monooxygenase (Photinus pyralis), P08659; 360,000 compounds, 6.9% hits; AID 588342, 2011; also: nearly all actives have a fitted effect of over 55% in size
Target sequence (P08659 whole entry, looked up): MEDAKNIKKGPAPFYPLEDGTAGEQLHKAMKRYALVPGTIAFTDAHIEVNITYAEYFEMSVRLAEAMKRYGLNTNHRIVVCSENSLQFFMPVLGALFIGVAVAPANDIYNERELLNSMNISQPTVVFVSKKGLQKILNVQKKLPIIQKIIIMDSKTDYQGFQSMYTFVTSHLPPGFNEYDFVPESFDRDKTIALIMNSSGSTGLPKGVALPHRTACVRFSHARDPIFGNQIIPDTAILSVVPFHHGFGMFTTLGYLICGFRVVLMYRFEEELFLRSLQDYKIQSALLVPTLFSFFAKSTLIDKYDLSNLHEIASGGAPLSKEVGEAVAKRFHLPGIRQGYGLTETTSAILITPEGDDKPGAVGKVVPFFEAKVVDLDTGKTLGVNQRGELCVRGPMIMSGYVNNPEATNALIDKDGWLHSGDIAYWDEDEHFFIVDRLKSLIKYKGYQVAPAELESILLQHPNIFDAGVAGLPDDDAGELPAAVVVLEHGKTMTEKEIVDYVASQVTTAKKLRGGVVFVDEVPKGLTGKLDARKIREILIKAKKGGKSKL
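Biochemical qHTS of compounds, final roughly 60 µM downward over six points, against 10 nM purified firefly luciferase using Km concentrations of substrates (10 uM D-luciferin, 10 uM ATP) in Tris acetate pH 7.5 buffer; luminescence output.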
NPC1 prom act = qHTS Assay for NPC1 Promoter Activators; Huh7 NPC1 promoter luciferase reporter, 24 h; 320,000 compounds, 2.4% hits; Potency, µM (series often up to 9.22 µM), usual class: activators; also: nearly all actives have a fitted effect of over 60% in size
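Cells: Huh7 expressing luciferase under the NPC1 promoter, 1500/well. Seeded 2 h, compound added, incubated 24 h at 37 °C. Luciferase reagent, 10 min ambient, then luminescence.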
Hits are given with their value; . = inactive; ? = inconclusive; / = no result given; [ ] = dose if it differs, or a comment. Calls follow the shape of the dose curve; as a rule, active = well fitted curve in the direction sought with a large enough effect; inconclusive = small, poorly fitted or top-dose-only effect, or another doubt; inactive = no such curve, though single readings can be large; an effect the other way counts as inactive or inconclusive.

SMILES	KinaseGlo FLuc	Rab9 promoter act	SMN2 splice up	ELG1 genotox	FLuc counter	NPC1 prom act
Cc1ccc(C(=O)Nc2nc3c(s2)CCCC3)o1	?	1µM	14µM	1.2µM	1.7µM	3.2µM
Cc1cc(NS(=O)(=O)c2ccc(NC(=S)NC(=O)/C=C/c3ccccc3)cc2)no1	/	.	/	.	.	.
Cc1cc(C)cc(NC(=O)Cn2nnc(C(=O)Nc3cc(C)cc(C)c3)c2N)c1	/	/	.	/	.	/
Cc1ccc(NC(=O)Nc2nc3ccccc3s2)cc1NC(=O)Nc1nc2ccccc2s1	/	.	/	.	?	.
COc1cc(N/N=C(\C)c2ccc(N)cc2)nc(-c2ccccc2)n1	.	.	.	.	15µM	.
CC(C)[C@H](O)CC[C@@H](C)C1CC[C@H]2C3CC=C4C[C@@H](O)CC[C@]4(C)C3CC[C@]12C (some centres not stated)	/	/	.	/	/	/
Cc1ccnc(N(C(=O)Nc2ccccc2)C2=NCC(C)(C)S2)c1	/	?	/	?	19µM	2.5µM
O=C(COC(=O)/C=C/c1ccccc1)NCCC1=CCCCC1	.	.	.	.	.	.
CC(=C/c1ccccc1)/C=N/NC(=O)c1cccs1	/	1µM	/	1.8µM	0.95µM	1.4µM
CCS(=O)(=O)c1ccc2oc(Nc3ccccc3C)nc2c1	?	3.5µM	?	?	13µM	3.5µM
NCCC[C@@H](CC(=O)N[C@@H]1CCCC[C@H]1C(=O)N[C@H](CC(=O)N[C@@H](CCC(=O)O)CC(=O)O)Cc1ccccc1)NC(=O)C[C@H](CO)NC(=O)[C@@H]1CCCC[C@H]1N	.	/	.	/	/	/
O=[N+]([O-])c1ccc(NC(=S)N/C(=N/CS(=O)(=O)c2ccccc2)c2ccccc2)cc1	.	.	.	?	?	.
CCc1ccc(-n2nc3cc(C)c(N)cc3n2)cc1	/	0.13µM	/	0.41µM	0.19µM	0.32µM
Nc1ccc2nc3c(=O)n(CCc4ccccc4)c(=O)[nH]c3nc2c1	/	.	/	.	.	.
Nc1ncnc2c1ncn2[C@@H]1O[C@H](COP(=O)(O)O)[C@@H](O)[C@H]1O	/	.	.	.	.	.
Cc1ccc(N=Nc2ccc(O)c(/C=N\NC(=O)c3ccc(N)cc3)c2)cc1C	.	2.8µM	.	?	?	1.4µM
Cc1cc2oc(C(=O)Nc3c(C(=O)Nc4ccccc4)oc4ccccc34)cc(=O)c2cc1C	/	/	.	/	.	/
COC(=O)CSc1nnc(-c2c[nH]c3ccccc23)o1	/	.	/	.	15.1µM	.
O=C1/C(=C/c2cccnc2)CCc2c1[nH]c1ccccc21	.	3.16µM	/	.	9.53µM	.
CCCCCn1cnc2c(sc3nc4c(cc32)CSC(C)(C)C4)c1=O	.	3.2µM	.	?	3.8µM	3.5µM
COc1ccc(/C=C(\C#N)C(=O)NCc2cccs2)cc1OC	.	.	.	.	.	.
CCOC(=O)/C=C/c1ccc2oc3ccccc3c(=O)c2c1	/	4µM	/	?	2.4µM	3.5µM
COc1ccc(N2Cc3ccccc3C2=O)cc1	/	0.5µM	/	1.8µM	3.4µM	?
C=CCCCCCCCCCCCc1ccco1	.	/	.	/	/	/
COc1ccc(CCNC(=O)Cn2nc(C)c3c(C)n(-c4ccc(C)cc4)nc3c2=O)c(OC)c1	/	.	/	/	.	.
SMILES	KinaseGlo FLuc	Rab9 promoter act	SMN2 splice up	ELG1 genotox	FLuc counter	NPC1 prom act
Nc1nc2ccc(O)cc2s1	.	.	.	.	.	.
O=C(NCC(=O)N1CCCCC1)c1sc2ccccc2c1Cl	/	2.2µM	/	?	8.5µM	1.8µM
CN(C)c1ccc(NC(=O)C(=O)NCCOc2ccccc2)cc1	.	.	.	.	.	.
COc1cc(OC)c(NC(=O)NCCn2nnc3cc(S(=O)(=O)N(C)C)ccc32)cc1Cl	/	/	/	/	.	/
COc1ccc2c(c1)CC/C(=C\c1ccc(OC)c(Cn3nc(C)cc3C)c1)C2=O	.	.	.	.	?	.
Cc1ccc(CNC(=O)c2nn(-c3ccc(Cl)cc3)nc2CO)cc1	/	/	.	/	.	/
CSCC[C@@H](C(=O)Nc1ccc2c(c1)OCCO2)N1Cc2ccccc2C1=O	.	.	.	?	19µM	.
Nc1nnc(SCC(=O)c2ccccc2)s1	.	.	.	.	.	.
O=C(CN1C(=O)COc2ccc(S(=O)(=O)N3CCOCC3)cc21)N1CCN(c2ccccc2F)CC1	/	/	.	/	.	/
CC(=C\c1ccccc1)/C=C1/SC(=S)N(CCC(=O)Nc2ccccn2)C1=O	/	.	/	.	.	.
CCOC(=O)C1CCCN(c2nc3c(S(=O)(=O)c4ccc(Br)cc4)nnn3c3ccsc23)C1 (configuration not stated)	/	/	/	/	.	/
